From PubChem BioAssay (NCATS) come the findings set out here.

Inconclusive results are not listed. Activity calls are given as the source filed them. Unless noted, calls come from the whole dose curve; as a rule, active = well fitted curve in either direction with a large enough effect (not every such curve was filed as active); inconclusive = small, poorly fitted or top-dose-only effect, or another doubt; inactive = flat fitted curve, though single readings scatter.

The target of assay [1] is Lysosomal acid glucosylceramidase (Homo sapiens) (UniProt P04062). In words: Glucocerebrosidase-p2 (AID 348; in the data active = potency below about 10 µM; note: potency is the fitted concentration of half-maximal effect). The settings on record: purified GBA, blue fluorogenic substrate, 40 min. In outline: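 Normal human glucocerebrosidase (0.2 nM) with blue fluorogenic substrate (80 uM final) in citrate/phosphate pH 5.9 with 10mM sodium taurocholate, 0.01% tween-20; 40 min RT, NaOH/glycine stop; fluorescence Ex 365/Em 440; AC50 from a titration from 0.6 nM upwards.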
Chain of Lysosomal acid glucosylceramidase (Homo sapiens) (P04062 whole entry, looked up): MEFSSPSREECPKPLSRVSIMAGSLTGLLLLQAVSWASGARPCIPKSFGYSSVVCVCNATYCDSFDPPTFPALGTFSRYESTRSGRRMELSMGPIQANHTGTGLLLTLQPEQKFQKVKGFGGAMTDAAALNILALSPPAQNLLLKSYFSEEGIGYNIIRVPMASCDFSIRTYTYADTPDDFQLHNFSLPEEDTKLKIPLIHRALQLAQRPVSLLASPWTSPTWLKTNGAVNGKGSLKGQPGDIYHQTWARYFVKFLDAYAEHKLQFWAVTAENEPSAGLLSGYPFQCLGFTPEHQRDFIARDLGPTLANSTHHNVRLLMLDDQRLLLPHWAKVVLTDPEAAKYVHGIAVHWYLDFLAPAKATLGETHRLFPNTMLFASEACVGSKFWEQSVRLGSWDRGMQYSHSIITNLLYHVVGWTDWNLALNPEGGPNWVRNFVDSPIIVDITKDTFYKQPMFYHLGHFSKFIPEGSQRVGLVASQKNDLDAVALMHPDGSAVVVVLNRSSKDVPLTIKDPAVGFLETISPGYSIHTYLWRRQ

A short description of assay [2]: AP1 Signaling Pathway (AID 357).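 Note: ME-180 reporter cells stimulated with EGF at its EC50 level; % is set by controls: 0 for no effect and ±100 for the full control effect.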 The settings on record: ME-180 AP-1-bla reporter, EGF-induced, beta-lactamase ratio, 5 h; at 7.69 µM (top of the series) unless noted. In outline: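 A ratiometric CCF4 readout (405 nm excitation; 460 and 530 nm emission) quantified AP-1-driven beta-lactamase in ME-180 cells after 5 h with compound and EC50 EGF; AC50 values were derived for activators and inhibitors.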

Assay [3] addresses Cytochrome P450 1A2 (Homo sapiens) (UniProt P05177). The assay is described as follows: p450-cyp1a2 (AID 410; calls by dose curve; note: potency is the fitted concentration of half-maximal effect). The settings on record: recombinant CYP1A2, luciferin-ME demethylation, luminescence; series mostly up to 57 µM. In outline:
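O-Demethylation of luciferin 6' methyl ether by human CYP1A2 is monitored as luciferase luminescence. Substrate sits at Km (100uM); enzyme is 20nM. Values are scaled to 57 uM furafylline as maximal inhibition.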

Assay [4] is described as follows: NFAT Signaling Pathway (AID 444).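 Note: carbachol stimulus at about its EC50 of 1 µM final; % is set by controls: 0 for no effect and ±100 for the full control effect.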 Particulars: Jurkat NFAT-bla M1, carbachol, beta-lactamase ratio, 5 h; at 7.69 µM (top of the series) unless noted. The gist of the method:
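Jurkat cells with NFAT-driven β-lactamase reporter and co-expressed M1 receptor, stimulated with carbachol (final 1 uM, ~EC50), compound titration, 5 h at 37 °C. CCF4 loaded 1 h at RT; 460/530 nm ratio gave %activity and AC50.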

Assay [5] in a line: Stat Signaling Pathway (AID 446).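 Note: ME-180 cervical cancer cells given 40 pM IL-6 alongside compound; SIE-controlled beta-lactamase reporter measured as 460/530 nm FRET emission ratio; % is set by controls: 0 for no effect and ±100 for the full control effect.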 Particulars: ME-180 (cervical carcinoma) SIE beta-lactamase reporter, IL-6 stimulated, 5 h; at 7.69 µM (top of the series) unless noted. The gist of the method:
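Emission at 460 and 530 nm (excitation 405 nm) reports SIE-controlled beta-lactamase in ME-180 cells. Cells received compound with 40 pM IL-6 for 5 hrs at 37 C; data scaled between 300 pM IL-6 and 125 nM JAK-inhibitor controls.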

In assay [6] the target is Mitogen-activated protein kinase 10 (Mus musculus) (UniProt Q61831). The assay is described as follows: JNK3 AlphaScreen Assay (AID 530).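 Note: kinase came from lysate of stimulated human HepG2 cells; signal reports phosphorylation of biotinylated GST-cJun 1-79 at Ser73 with 10 µM ATP; % is set by controls: 0 for no effect and ±100 for the full control effect.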 The settings on record: JNK3 lysate, c-Jun phosphorylation; series mostly up to 57.1 µM. The gist of the method:
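Activity was read by AlphaScreen after JNK3-containing HepG2 lysate (cytokine pre-activated) phosphorylated biotinylated GST-cJun with 10 uM ATP at room temperature. Phospho-Ser73 cJun antibody with Protein-A acceptor beads provided detection.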
(In general: In Alpha technology, singlet oxygen from a donor bead excites a nearby acceptor bead.)

The target of assay [7] is 3',5'-cyclic-AMP phosphodiesterase 4B (Homo sapiens) (UniProt Q07343). The assay is described as follows: qHTS Assay for Inhibitors of PDE-IV (AID 607; active = well fitted activation curve with a large enough effect in the main read-out, with a control signal flat, not every such curve was filed as active; note: % of control where 0% means no effect). The settings on record: HEK293 ACTOne CNG channel cells, membrane potential fluorescence; series mostly up to 22.9 µM. In outline:
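The readout is membrane depolarisation from a cAMP-sensing CNG channel, detected with a potential dye at ex 535/em 590. Cells were HEK293-derived (endogenous PDE-IV) at 1000 cells/well, titrated up to 22.9 uM final.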
A general note: In qHTS, concentration-response curves come from the screen itself.

For assay [8], the target named is Cytochrome P450 3A4 (Homo sapiens) (UniProt P08684). The assay is described as follows: qHTS Assay for Inhibitors and Substrates of Cytochrome P450 3A4 (AID 884; active = well fitted curve in the direction sought with a large enough effect; an effect the other way counts as inactive or inconclusive; note: % is set by controls: 0 for no effect and ±100 for the full control effect; nearly all actives have a fitted effect of over 50% in size). Particulars: recombinant CYP3A4, Luciferin-PPXE luminescence; series mostly up to 57.1 µM. The gist of the method: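 Luminescent readout of luciferin produced by CYP3A4 (20 nM) dealkylation of Luciferin-PPXE, 25 uM (its KM). NADPH-driven reaction ran 60 min at RT after 10 min compound preincubation; data scaled to 57 uM ketoconazole as 100% inhibition.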
Chain of Cytochrome P450 3A4 (Homo sapiens) (P08684 whole entry, looked up): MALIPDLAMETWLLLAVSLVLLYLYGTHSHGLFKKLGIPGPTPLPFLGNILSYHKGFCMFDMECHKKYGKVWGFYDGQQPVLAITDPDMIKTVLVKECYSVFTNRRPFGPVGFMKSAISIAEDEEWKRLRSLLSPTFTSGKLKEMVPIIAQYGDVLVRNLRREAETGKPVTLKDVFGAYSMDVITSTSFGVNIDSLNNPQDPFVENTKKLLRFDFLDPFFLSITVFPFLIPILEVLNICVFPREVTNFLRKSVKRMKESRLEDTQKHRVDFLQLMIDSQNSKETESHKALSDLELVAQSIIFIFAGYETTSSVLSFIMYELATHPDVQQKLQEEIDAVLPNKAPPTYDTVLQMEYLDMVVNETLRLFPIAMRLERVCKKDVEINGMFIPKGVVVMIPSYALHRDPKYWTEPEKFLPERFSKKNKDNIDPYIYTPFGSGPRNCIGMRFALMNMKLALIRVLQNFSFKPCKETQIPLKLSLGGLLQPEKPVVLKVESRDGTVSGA

For assay [9] the target is unchanged. The assay is described as follows: qHTS Assay for Activators of Cytochrome P450 3A4 (AID 885; active = well fitted curve in the direction sought with a large enough effect; an effect the other way counts as inactive or inconclusive; note: nearly all actives have a fitted effect of over 65% in size; note: potency is the fitted concentration of half-maximal effect). Particulars: recombinant CYP3A4, Luciferin-PPXE luminescence, 60 min; series mostly up to 57.1 µM. The gist of the method:
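Activators are scored by enhanced luminescence from CYP3A4 conversion of luciferin-PPXE (25uM, equal to KM) to luciferin, after 60 min at RT with an NADPH-regenerating system.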

The target in assay [10] is Cytochrome P450 2D6 (Homo sapiens) (UniProt P10635). In words: qHTS Assay for Inhibitors and Substrates of Cytochrome P450 2D6 (AID 891; active = well fitted curve in the direction sought with a large enough effect; an effect the other way counts as inactive or inconclusive; note: potency is the fitted concentration of half-maximal effect; nearly all actives have a fitted effect of over 60% in size). Particulars: recombinant CYP2D6, luciferin-ME EGE luminescence; series mostly up to 57.1 µM. The gist of the method:
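Luminescent read-out of luciferin formed by 5 nM human CYP2D6 demethylating 30 uM Luciferin-ME EGE (Km level) over 60 min at room temperature after NADPH regeneration addition. Data normalized to full inhibition by 1.43 uM quinidine.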

A short description of assay [11]: qHTS Assay for Lipid Storage Modulators (AID 1519; calls by dose curve). Particulars: Drosophila S3 cells, BODIPY lipid droplet/cell ratio, laser cytometry, cells loaded with oleic acid; for activity change, negative = inhibition: at 57.5 µM (top of the series). The gist of the method:
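Cells seeded at 5,000 per well were treated with compounds over a concentration series and loaded with oleic acid (400 uM, as added). Lipid droplet fluorescence (488 nm excitation, 500-530 nm channel) was read by laser-scanning cytometry and normalized to 20 uM Triacsin C.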

A short description of assay [12]: Primary qHTS for small molecule stabilizers of the endoplasmic reticulum resident proteome: Secreted ER Calcium Modulated Protein (SERCaMP) assay (AID 1508630; active = well fitted curve in the direction sought with a large enough effect; an effect the other way counts as inactive or inconclusive; note: % is set by controls: 0 for no effect and ±100 for the full control effect). The settings on record: SH-SY5Y GLuc-SERCaMP (Gaussia luciferase released on ER calcium loss) secretion, thapsigargin, luminescence; series mostly up to 38.4 µM. In outline:
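The SH-SY5Y reporter protocol was run at 3 concentrations up to 38.3 uM (primary) or 11 concentrations (follow-up): 16 h compound, 100 nM thapsigargin for 4 h, then extracellular luciferase luminescence.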

For assay [13], the target named is Glucocorticoid receptor (Homo sapiens) (UniProt P04150). In words: GR-EFC Redistribution (AID 451; calls by dose curve; note: potency is the fitted concentration of half-maximal effect). Particulars: CHO-K1 GR-EFC translocation, beta-gal luminescence, 2 h. The gist of the method: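 CHO-K1 cells expressing nuclear EA and GR-ED fragments of b-gal; compounds titrated up to 46 uM final, 2 h at 37 C. GR nuclear translocation read as complemented b-gal luminescence after 1 h RT detection.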
Chain of Glucocorticoid receptor (Homo sapiens) (P04150 whole entry, looked up, the tested form may be a part): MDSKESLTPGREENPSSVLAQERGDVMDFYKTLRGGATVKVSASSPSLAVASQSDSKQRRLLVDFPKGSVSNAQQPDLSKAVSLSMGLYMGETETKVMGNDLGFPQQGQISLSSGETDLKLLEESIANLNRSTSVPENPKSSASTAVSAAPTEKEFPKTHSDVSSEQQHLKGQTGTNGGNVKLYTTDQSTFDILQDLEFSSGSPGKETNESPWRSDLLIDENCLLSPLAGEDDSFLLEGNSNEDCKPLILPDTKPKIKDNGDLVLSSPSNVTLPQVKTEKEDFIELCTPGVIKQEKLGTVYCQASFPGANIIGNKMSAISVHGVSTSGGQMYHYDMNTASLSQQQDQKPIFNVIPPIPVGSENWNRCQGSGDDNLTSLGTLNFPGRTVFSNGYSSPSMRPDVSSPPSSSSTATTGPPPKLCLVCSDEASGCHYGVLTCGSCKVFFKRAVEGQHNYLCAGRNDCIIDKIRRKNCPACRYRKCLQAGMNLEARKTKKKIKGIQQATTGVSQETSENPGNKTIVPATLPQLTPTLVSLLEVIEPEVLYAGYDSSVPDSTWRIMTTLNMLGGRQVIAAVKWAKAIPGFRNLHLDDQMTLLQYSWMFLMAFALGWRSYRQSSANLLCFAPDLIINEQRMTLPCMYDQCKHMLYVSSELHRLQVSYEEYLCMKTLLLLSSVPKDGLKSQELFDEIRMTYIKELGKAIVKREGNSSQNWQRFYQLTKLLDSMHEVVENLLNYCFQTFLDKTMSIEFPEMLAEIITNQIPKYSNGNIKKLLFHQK

The target is the same in assay [14]. The assay is described as follows: GR-GFP Redistribution (AID 450;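 active = compounds whose dose series gives a full or clear partial fitted curve of increased nuclear translocation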; note: potency is the fitted concentration of half-maximal effect). Particulars: U2OS GR-GFP nuclear translocation, laser cytometry, 2 h.
Assay [15] is described as follows: Confirmation and Secondary Assay for Modulators of Hemoglobin Beta Chain Splicing at IVS2 654 locus (AID 910; active = well fitted curve in the direction sought with a large enough effect; an effect the other way counts as inactive or inconclusive;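 note: HeLa cells stably carrying EGFP split by mutant beta-globin IVS2-654 intron; % of control where 0% means no effect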). The settings on record: HeLa EGFP-654 splicing reporter, GFP fluorescence, 48 h; series mostly up to 38.3 µM. In outline:
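HeLa cells stably expressing EGFP interrupted by β-globin IVS2-654 intron, seeded overnight in Opti-MEM/2% FCS, then treated 2 days at 37 °C. Restored splicing read as total peak GFP intensity per well by laser scanning cytometry (488 nm excitation, 500–520 nm emission); 500 nM antisense PNA as control.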

Assay [16] is described as follows: Confirmation and Secondary Assay for Modulators of Hemoglobin Beta Chain Splicing at IVS2 705 locus (AID 930; active = well fitted curve in the direction sought with a large enough effect; an effect the other way counts as inactive or inconclusive;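 note: HeLa cells stably expressing the EGFP-705 splicing reporter; % of control where 0% means no effect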). The settings on record: HeLa EGFP-705 splicing reporter, GFP fluorescence, 48 h; series mostly up to 38.3 µM. The gist of the method: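 Restored EGFP fluorescence after 2-day compound exposure reports splicing correction in IVS2-705 EGFP reporter HeLa cells; positive control was 500 nM splice-blocking PNA oligo. Signal measured as well total peak GFP intensity (488 nm excitation).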

The target of assay [17] is Ubiquitin carboxyl-terminal hydrolase 1 (Homo sapiens) (UniProt O94782). The assay is described as follows: Inhibitors of USP1/UAF1: Pilot qHTS (AID 504865; active = well fitted curve in the direction sought with a large enough effect; an effect the other way counts as inactive or inconclusive;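 note: rhodamine fluorescence freed from ubiquitin-rhodamine substrate followed over time; top concentration of the series differs between compounds; % is set by controls: 0 for no effect and ±100 for the full control effect; nearly all actives have a fitted effect of over 35% in size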). The settings on record: purified USP1/UAF1, Ub-rhodamine cleavage fluorescence; series mostly up to 54.9 µM. The gist of the method:
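1nM USP1/UAF1 + cpd, 15 min RT; start w/ Ub-Rho 150nM final; kinetic FL 480/540 nm, 6 reads q60 s. Buffer 50mM HEPES pH 7.8, 0.5mM EDTA, 1mM TCEP, 0.01% Tween-20, 0.1 mg/ml BSA.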

Setting [18] is: measured here: cell count channel max response.
[19] abbreviates: measured here: lipid channel max response.

Chain of 3',5'-cyclic-AMP phosphodiesterase 4B (Homo sapiens) (Q07343 whole entry, looked up): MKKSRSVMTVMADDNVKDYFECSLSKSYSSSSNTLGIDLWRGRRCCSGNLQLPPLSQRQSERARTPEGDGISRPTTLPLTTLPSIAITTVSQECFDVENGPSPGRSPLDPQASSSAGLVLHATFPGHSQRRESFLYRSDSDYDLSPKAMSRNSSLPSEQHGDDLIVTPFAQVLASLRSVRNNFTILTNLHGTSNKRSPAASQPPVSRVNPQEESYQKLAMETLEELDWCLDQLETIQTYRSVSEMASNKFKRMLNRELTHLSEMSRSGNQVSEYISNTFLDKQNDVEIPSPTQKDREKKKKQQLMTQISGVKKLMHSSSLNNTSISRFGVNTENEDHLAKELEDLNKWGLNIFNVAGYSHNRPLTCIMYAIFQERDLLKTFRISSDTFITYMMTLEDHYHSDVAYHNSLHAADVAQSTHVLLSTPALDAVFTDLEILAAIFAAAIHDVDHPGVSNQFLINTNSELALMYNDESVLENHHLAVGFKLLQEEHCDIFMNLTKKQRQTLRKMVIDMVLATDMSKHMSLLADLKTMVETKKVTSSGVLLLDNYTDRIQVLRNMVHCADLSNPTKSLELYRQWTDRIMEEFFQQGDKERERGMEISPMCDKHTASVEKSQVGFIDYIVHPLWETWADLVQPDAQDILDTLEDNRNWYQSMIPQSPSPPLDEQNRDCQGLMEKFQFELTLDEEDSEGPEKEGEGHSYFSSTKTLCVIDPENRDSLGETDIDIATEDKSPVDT
Chain of Cytochrome P450 1A2 (Homo sapiens) (P05177 whole entry, looked up): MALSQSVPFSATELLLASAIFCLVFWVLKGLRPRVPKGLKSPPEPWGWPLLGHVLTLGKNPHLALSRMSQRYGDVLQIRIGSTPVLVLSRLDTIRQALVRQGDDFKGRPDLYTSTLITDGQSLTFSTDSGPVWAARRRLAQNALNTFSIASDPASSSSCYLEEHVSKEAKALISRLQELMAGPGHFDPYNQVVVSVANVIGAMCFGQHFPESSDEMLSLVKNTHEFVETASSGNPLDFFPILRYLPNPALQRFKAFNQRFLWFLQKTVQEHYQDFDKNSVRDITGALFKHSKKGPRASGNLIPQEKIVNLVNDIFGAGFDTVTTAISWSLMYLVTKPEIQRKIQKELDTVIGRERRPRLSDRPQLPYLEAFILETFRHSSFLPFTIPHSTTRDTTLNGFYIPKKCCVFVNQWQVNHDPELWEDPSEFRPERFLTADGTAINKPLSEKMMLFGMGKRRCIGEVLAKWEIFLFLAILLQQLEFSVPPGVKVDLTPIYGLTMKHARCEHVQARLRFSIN
Chain of Cytochrome P450 2D6 (Homo sapiens) (P10635 whole entry, looked up): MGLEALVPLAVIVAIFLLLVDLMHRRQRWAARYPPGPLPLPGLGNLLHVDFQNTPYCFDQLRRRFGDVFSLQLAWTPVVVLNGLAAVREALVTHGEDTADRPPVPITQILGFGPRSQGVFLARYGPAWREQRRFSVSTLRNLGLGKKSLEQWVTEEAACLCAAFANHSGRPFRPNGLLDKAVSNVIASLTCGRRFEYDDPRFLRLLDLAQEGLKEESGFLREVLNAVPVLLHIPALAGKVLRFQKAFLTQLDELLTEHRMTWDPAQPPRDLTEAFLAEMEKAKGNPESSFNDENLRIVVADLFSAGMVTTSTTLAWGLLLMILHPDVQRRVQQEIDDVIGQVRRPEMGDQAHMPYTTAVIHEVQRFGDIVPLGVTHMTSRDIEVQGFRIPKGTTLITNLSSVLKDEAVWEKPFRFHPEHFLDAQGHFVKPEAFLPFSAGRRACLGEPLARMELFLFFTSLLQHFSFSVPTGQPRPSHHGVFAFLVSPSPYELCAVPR
Chain of Ubiquitin carboxyl-terminal hydrolase 1 (Homo sapiens) (O94782 whole entry, looked up): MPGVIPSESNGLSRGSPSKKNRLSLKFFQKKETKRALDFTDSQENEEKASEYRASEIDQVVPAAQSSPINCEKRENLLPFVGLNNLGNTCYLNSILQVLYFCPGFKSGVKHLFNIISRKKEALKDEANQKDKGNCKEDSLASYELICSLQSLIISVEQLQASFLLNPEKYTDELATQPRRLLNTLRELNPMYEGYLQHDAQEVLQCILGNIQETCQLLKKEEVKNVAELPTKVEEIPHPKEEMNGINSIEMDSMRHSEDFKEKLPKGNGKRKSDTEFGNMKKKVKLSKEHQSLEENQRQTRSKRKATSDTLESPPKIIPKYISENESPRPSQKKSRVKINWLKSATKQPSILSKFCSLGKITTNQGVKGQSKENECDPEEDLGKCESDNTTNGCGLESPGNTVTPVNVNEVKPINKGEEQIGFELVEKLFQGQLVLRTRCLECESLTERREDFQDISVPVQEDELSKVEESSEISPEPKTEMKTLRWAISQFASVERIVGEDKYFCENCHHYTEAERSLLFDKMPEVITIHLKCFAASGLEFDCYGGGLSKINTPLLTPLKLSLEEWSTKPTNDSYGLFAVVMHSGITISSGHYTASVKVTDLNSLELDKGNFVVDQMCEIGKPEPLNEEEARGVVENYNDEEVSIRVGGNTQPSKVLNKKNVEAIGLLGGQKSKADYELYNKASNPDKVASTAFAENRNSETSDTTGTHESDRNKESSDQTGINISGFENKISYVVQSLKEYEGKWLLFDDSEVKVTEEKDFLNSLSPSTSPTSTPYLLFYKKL

Consider `O=C(c1cnccn1)N1CCC2(CC1)CCN(C(c1ccccc1)c1ccccc1)CC2`, for which the Potency is > 11.4 µM (inactive) in [1], 10 µM (active) in assay [3], 3.16 µM (active) in [9] and 3.98 µM (active) in assay [10]. In addition, the activity change, negative = inhibition is 8.38% (inactive) in assay [2], -20.1% (inactive) in [4] and 1.71% (inactive) in assay [11]. Moreover, in [5], the activity, negative = inhibition is 6.95% (inactive). Moreover, in [6], the result was inactive. Moreover, the Potency result in assay [7], in [8] and in [12] was “inactive” throughout. The max response came to 1.55% in [11] (setting [18]) and 5.2% in assay [11] (setting [19]).
With `O=C(c1ccco1)N1CCC2(CC1)CCN(c1cccc(-c3ccccc3)c1)CC2`, the Potency was > 11.4 µM (inactive) in [1], 15.8 µM (active) in assay [3] and > 46 µM (inactive) in assay [13]. The activity change, negative = inhibition in [2] is 8.59% (inactive); in [4], -13.9% (inactive); in assay [11] it was 5.77% (inactive). Also, the activity, negative = inhibition in [5] is -16.1% (inactive). Besides, the Potency entry in assay [7] and in assay [12] was “inactive” each time. The max response is -0.036% in [11] (setting [18]) and 9.11% in [11] (setting [19]).
Consider `N#CCCn1c(=O)c(-c2cccs2)nc2cnc(OCc3ccccc3)nc21`, for which the Potency was > 11.4 µM (inactive) in assay [1], 3.98 µM (active) in assay [3], > 9.22 µM (inactive) in assay [14] and > 46 µM (inactive) in assay [13]. Moreover, the figures for the activity change, negative = inhibition in assay [2], in assay [4] and in [11] were 9.62% (inactive), 6.28% (inactive) and -2.65% (inactive), respectively. Moreover, the compound was called inactive in assay [6]. Moreover, the Potency entry in assay [7] and in assay [12] was “inactive” each time. For the same compound, the max response in [11] (setting [18]) was determined as 0.666%; in assay [11] (setting [19]), 1.75%.
As for `COC(=O)N1CCC[C@@]2(CCN(C(c3ccccc3)c3ccccc3)C2)C1`, the Potency in [1] is > 11.4 µM (inactive); in [3] it was 12.6 µM (active); in [13] it was > 46 µM (inactive); in assay [10] it was 2 µM (active). Moreover, the activity change, negative = inhibition in [2] is -2.49% (inactive); in assay [4], -6.57% (inactive); in assay [11], -5.11% (inactive). The activity, negative = inhibition in assay [5] was 3.94% (inactive). Further, the result in [6] was inactive. Besides, the max response in assay [11] (setting [18]) turned out to be 6.34%; in [11] (setting [19]), 4.63%. Moreover, the Potency result in [12] was “inactive”.
Take `CN(C)c1ncnc2ccc(-c3ccccc3C#N)cc12`: the Potency is > 11.4 µM (inactive) in [1], 0.398 µM (active) in assay [3], > 46 µM (inactive) in assay [14] and > 46 µM (inactive) in [13]. Moreover, the figures for the activity change, negative = inhibition in [2], in [4] and in assay [11] were -24% (inactive), 20.3% (inactive) and 8.38% (inactive), respectively. The call in [6], in [15] and in [16] was inactive. Moreover, the Potency result in assay [7], in assay [9], in assay [17] and in assay [12] was “inactive” throughout. Also, the max response was determined as 15.4% in [11] (setting [18]) and 23.3% in [11] (setting [19]).
